D2 antagonist: D2 dopamine receptor (human) antagonism; AID 485344; HEK293 TREx D2 cells, calcium flux, dopamine EC80; actives 2% (n = 340,000); inhibition, % at 10 µM; in the data active = inhibition above about 30%; inactive = below that, where a call was filed; also: 0% is about no effect
Target sequence (P14416 whole entry, looked up): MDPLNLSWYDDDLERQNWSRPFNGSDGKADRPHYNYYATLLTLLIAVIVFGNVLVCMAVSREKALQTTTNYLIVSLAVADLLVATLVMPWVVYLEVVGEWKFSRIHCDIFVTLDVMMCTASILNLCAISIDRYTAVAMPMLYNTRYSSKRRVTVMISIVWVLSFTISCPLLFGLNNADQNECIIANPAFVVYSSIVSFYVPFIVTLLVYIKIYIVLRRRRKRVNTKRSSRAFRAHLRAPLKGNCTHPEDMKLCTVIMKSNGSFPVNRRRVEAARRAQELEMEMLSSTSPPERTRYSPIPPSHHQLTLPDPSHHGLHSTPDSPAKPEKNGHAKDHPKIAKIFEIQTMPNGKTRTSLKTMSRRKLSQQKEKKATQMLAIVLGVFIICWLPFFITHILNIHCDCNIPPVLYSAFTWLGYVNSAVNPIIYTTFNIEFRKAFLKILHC
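Dopamine at EC80 is the agonist stimulus; test compounds precede it by 180 s. Calcium flux read kinetically in a force-coupled, inducible HEK293 T-REx D2 cell line.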
D2 ag-1: human D2 receptor agonism in beta-arrestin assay. AID 624465. DiscoveRx PathHunter D2 beta-arrestin, luminescence, 90 min; 100% = 57 uM dopamine signal. actives 0.084% (n = 360,000). activation, % (no concentration beside the values). P14416; in the data active = activation above about 40%; inconclusive = between about 15% and that limit
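Agonist mode: compounds alone added to overnight-plated D2 PathHunter cells for 90 min at 37 C, with 57 uM final dopamine (EC100) defining full response. Beta-arrestin recruitment detected by chemiluminescent reagent, read after 1 h at ambient temperature.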
D2 PAM-1: potentiates the human D2 dopamine receptor allosterically | DiscoveRx D2 beta-arrestin cells, luminescence, 90 min; 100% = 57 uM dopamine signal | potentiation, % (no concentration beside the values) | actives 0.23% (n = 360,000); in the data active = potentiation above about 50%; inconclusive = mostly about 30% to 49%
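PathHunter beta-arrestin assay in DiscoveRx D2 cells. Compounds were added with an EC20 of dopamine (50 nM final) for 90 min at 37 deg C. Luminescence was read 1 h after detection reagent, with 57 uM dopamine as the EC100 control.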
D2 ag-2: agonists of human D2 dopamine receptor | P14416 | HEK293 T-REx D2 cells, calcium flux agonist mode | activation, % at 2 µM | actives 0.53% (n = 340,000);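 active = activation over 3 SD above normal in the single-dose calcium agonist read, cut at about 30% in these data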; also: 0% is about no effect
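Agonism scored from kinetic calcium signal (1 read/sec, 180 s) following compound pin transfer, after a 10 s baseline. Cells: HEK293 Trex line expressing inducible D2 receptor coupled to calcium, dye-loaded after overnight culture at 30 C.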
Anesthetic bind: candidate novel general anesthetic via apoferritin binding; P02791; AID 485281; apoferritin/1-aminoanthracene competitive binding, fluorescence; Potency, µM (series often up to 77.5 µM), for the others: at the highest dose activity change, negative = displacement, hits mostly inhibitors; actives 0.074% (n = 350,000); active = well fitted inhibition curve with a large enough effect; inconclusive = small, poorly fitted or top-dose-only effect; inactive = no such curve, though single readings can be large or run the other way; also: potency is read from the fitted curve at half-maximal effect; % is scaled to controls: 0 for no effect and ±100 for the full control effect; nearly all actives have a fitted effect of over 20% in size
Target sequence (P02791 2-175 limits assumed): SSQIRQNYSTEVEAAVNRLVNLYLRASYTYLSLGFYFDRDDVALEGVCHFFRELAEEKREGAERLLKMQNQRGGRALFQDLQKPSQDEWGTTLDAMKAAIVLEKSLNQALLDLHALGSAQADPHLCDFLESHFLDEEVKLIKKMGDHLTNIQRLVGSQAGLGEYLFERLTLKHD
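Steps: apoferritin (10 uM) was premixed with half-saturated 1-AMA in PBS, compounds were pin-transferred, plates stood 10 min at room temperature, fluorescence was read at 380/535 nm, and curves were fitted with a Hill equation.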
D2 PAM-2: positive allosteric modulators of human D2 dopamine receptor | P14416 | HEK293 T-REx D2, calcium flux, EC20 dopamine potentiation | potentiation, % at 10 µM | actives 0.34% (n = 340,000) | AID 485347;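 active = potentiation over 3 SD above the plate norm, cut at about 30% in these data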; also: 0% is about no effect
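Calcium flux readout, no-wash dye, 1 read/s. Inducible HEK293 Trex D2 line, overnight 30 C. Compound alone 180 s (agonist flags), then EC20 dopamine, another 180 s to score potentiation.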
An asterisk follows results filed as active. In the library only some 2.5% were active in any assay of this set; here they are far more common.

Results for CC1(c2ccc(OC(F)F)cc2)NC(=O)N(CC(=O)Nc2ccc(F)cc2)C1=O (configuration not stated) ?
D2 antagonist: -4; D2 ag-1: -1; D2 PAM-1: 0; D2 ag-2: 19; Anesthetic bind: -17%; D2 PAM-2: 7

What do the screens show for `CN(C(=O)c1cccc(C(F)(F)F)c1)C1CCCc2ccccc21` (configuration not stated)?
D2 antagonist: 1; D2 ag-1: -3; D2 PAM-1: -5; D2 ag-2: -2; Anesthetic bind: -9%; D2 PAM-2: -4

What do the screens show for `COC(=O)CC1=NN(c2ccccc2)C(=O)/C1=C\c1ccc(OC)cc1`?
D2 antagonist: 56*; D2 ag-1: -5; D2 PAM-1: -9; D2 ag-2: 3; Anesthetic bind: -12%; D2 PAM-2: 2

How did CCOc1ccc(NC(=O)N(C2CCCCC2)C(C)c2cccnc2)cc1 (configuration not stated) do in these assays?
D2 antagonist: 12; D2 ag-1: 1; D2 PAM-1: -10; D2 ag-2: 0; Anesthetic bind: -11%; D2 PAM-2: 22

Results for CCOC(=O)c1c(C)[nH]c(C)c1S(=O)(=O)NCC1CCN(Cc2cccc(F)c2)CC1 ?
D2 antagonist: 74*; D2 ag-1: -1; D2 PAM-1: -22; D2 ag-2: 1; Anesthetic bind: -10%; D2 PAM-2: -30

What do the screens show for `COc1ccc(C(=O)NCC(c2ccco2)N(C)C)cc1S(=O)(=O)NCc1ccc(Cl)cc1` (configuration not stated)?
D2 antagonist: 78*; D2 ag-1: -2; D2 PAM-1: -39; D2 ag-2: 0; D2 PAM-2: -24

How did COc1cccc(C(=O)O/N=C(\N)c2ccncc2)c1 do in these assays?
D2 antagonist: 12; D2 ag-1: 9; D2 PAM-1: 59*; D2 ag-2: 0; Anesthetic bind: -11%; D2 PAM-2: -3

Results for Cc1nnc(SCC(C)C)[nH]c1=O ?
D2 antagonist: -2; D2 ag-1: -3; D2 PAM-1: -12; D2 ag-2: -1; Anesthetic bind: -2%; D2 PAM-2: 0

Results for COCCNC(=S)N/N=C(\C)c1ccc(O)cc1 ?
D2 antagonist: 0; D2 ag-1: 9; D2 PAM-1: -11; D2 ag-2: 0; Anesthetic bind: 6%; D2 PAM-2: -3

How did Cc1ccc(OCCCCNC(C)(C)C)c([N+](=O)[O-])c1 do in these assays?
D2 antagonist: -8; D2 ag-1: -2; D2 PAM-1: -32; D2 ag-2: 0; Anesthetic bind: -9%; D2 PAM-2: -15

Results for OC(c1ccc(-c2ccccc2)cc1)c1ncc(-c2ccccc2Cl)[nH]1 (configuration not stated) ?
D2 ag-1: 6; D2 PAM-1: -9

Results for CC(C(=O)Nc1ccc(C(=O)O)c(O)c1)N1C(=O)/C(=C\c2ccco2)SC1=S (configuration not stated) ?
D2 antagonist: 13; D2 ag-1: -2; D2 PAM-1: -9; D2 ag-2: 0; Anesthetic bind: -11%; D2 PAM-2: 2

What do the screens show for `COc1ccc(NC(=S)NC(=O)c2cc3ccccc3o2)c(OC)c1`?
D2 antagonist: 13; D2 ag-1: -3; D2 PAM-1: -3; D2 ag-2: -1; Anesthetic bind: -8%; D2 PAM-2: 5

Results for COc1ccc2c(c1)c1nc3ccccc3nc1n2CCn1c(=O)oc2ccccc21 ?
D2 antagonist: 34*; D2 ag-1: -3; D2 PAM-1: -8; D2 ag-2: 0; Anesthetic bind: -1%; D2 PAM-2: -1

How did Cc1ccc(S(=O)(=O)CNC(=S)c2ccc3ccccc3c2)cc1 do in these assays?
D2 antagonist: -8; D2 ag-1: -6; D2 PAM-1: -10; D2 ag-2: -1; Anesthetic bind: 25µM*; D2 PAM-2: -4

Results for CCOC(=O)c1[nH]c2ccc(OCC)cc2c1NC(=O)CN1CCN(c2ccccn2)CC1 ?
D2 antagonist: 36*; D2 ag-1: -3; D2 PAM-1: 15; D2 ag-2: 1; Anesthetic bind: 42%; D2 PAM-2: -5

What do the screens show for `CCC(C)Oc1cccc(C(=O)Nc2ccccc2N2CCOCC2)c1` (configuration not stated)?
D2 antagonist: -2; D2 ag-1: 1; D2 PAM-1: -1; D2 ag-2: 0; Anesthetic bind: -14%; D2 PAM-2: 3

How did CN(C)CCCOc1cccc(Cl)c1 do in these assays?
D2 antagonist: -13; D2 ag-1: -1; D2 PAM-1: -13; D2 ag-2: -1; Anesthetic bind: 7%; D2 PAM-2: -17

How did Cc1ccc(/C(N)=N/OC(=O)N2c3ccccc3Sc3ccccc32)cc1 do in these assays?
D2 ag-1: inconclusive; D2 PAM-1: 101*

How did COc1ccc(-c2cc(N)n(S(=O)(=O)c3c(F)c(F)c(F)c(F)c3F)n2)cc1OC do in these assays?
D2 antagonist: 35*; D2 ag-1: 0; D2 PAM-1: -11; D2 ag-2: 3; Anesthetic bind: inconclusive; D2 PAM-2: -4

What do the screens show for `CC(C)CCNC(=O)NC(=O)COc1ncnc2sccc12`?
D2 antagonist: 6; D2 ag-1: -2; D2 PAM-1: -12; D2 ag-2: 1; Anesthetic bind: -17%; D2 PAM-2: 6

How did O=[N+]([O-])c1ccc(NC(=S)NCc2ccc(F)cc2)cc1 do in these assays?
D2 antagonist: 8; D2 ag-1: 4; D2 PAM-1: -11; D2 ag-2: 0; Anesthetic bind: -16%; D2 PAM-2: -3

Results for CCCc1nc2ccc(Cl)cn2c1Cc1ccccc1OC ?
D2 ag-1: -1; D2 PAM-1: -6

Results for CCOc1ccccc1CNCCN1CCOCC1 ?
D2 antagonist: 2; D2 ag-1: 2; D2 PAM-1: -4; D2 ag-2: 0; Anesthetic bind: -12%; D2 PAM-2: -6

Results for CC(C)CCN1CCN(Cc2cccc3nonc23)CC1CCO (configuration not stated) ?
D2 antagonist: 54*; D2 ag-1: -2; D2 PAM-1: -7; D2 ag-2: 1; Anesthetic bind: -4%; D2 PAM-2: -23

Results for O=c1[nH]c(-[n+]2ccccc2)c(/C=N/NC([S-])=Nc2ccccc2)s1 ?
D2 antagonist: 15; D2 ag-1: -1; D2 PAM-1: -9; D2 ag-2: 30*; Anesthetic bind: -15%; D2 PAM-2: 6

Bioassay records from PubChem BioAssay.
